Data: PubChem BioAssay
For part of these data: Entries with a potency or affinity are not part of this list. Calls of active or inactive are those of the source. How the calls were made is not given here.

target: Plasmodium falciparum protein kinase 6 (PK6, PF3D7_1337100) (UniProt Q8IDW1); experiment: PfPK6 kinase inhibitors, biochemical, TCAMS library (AID 1159586); conditions: recombinant PfPK6, Kinase-Glo ATP depletion luminescence
Sequence (Q8IDW1 1-305): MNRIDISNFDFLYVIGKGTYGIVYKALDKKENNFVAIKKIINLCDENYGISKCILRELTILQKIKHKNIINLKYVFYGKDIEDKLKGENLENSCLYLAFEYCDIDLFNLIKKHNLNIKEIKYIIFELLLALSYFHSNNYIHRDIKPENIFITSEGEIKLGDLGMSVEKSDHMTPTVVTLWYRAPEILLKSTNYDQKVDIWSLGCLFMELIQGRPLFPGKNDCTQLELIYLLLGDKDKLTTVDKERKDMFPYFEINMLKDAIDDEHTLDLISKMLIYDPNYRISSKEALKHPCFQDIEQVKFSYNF

outcome, inactive:
CCOC(=O)N1CCN(CCCCCNc2cc(C)nc(/N=C(\N)Nc3ccc(Cl)cc3)n2)CC1
COc1cc(CCNC(=O)Cc2ccc3ccccc3c2)ccc1OCc1ccccc1
CCN(Cc1cccc2ccccc12)c1ccc2nc(N)nc(N)c2c1
CCn1c(O)c(N=NC(=S)N2CCCC2)c2ccccc21
CCCCC#Cc1cnc2nc(N)[nH]c(=O)c2n1
NC(=NCC1CC1c1ccccc1)c1cccc(C(N)=NCC2CC2c2ccccc2)n1 (stereo not drawn)
COc1ccc(Cc2c(Cl)nc3nc(N)nc(N)c3c2C)cc1
CCCCc1cc(Cc2cnc(N)nc2N)cc(OC)c1OC
COc1cccc2c(O)c(CNC3CCCCC3)ccc12
Cc1nc(N)nc(N)c1-c1cc(Cl)c(Cl)c(Cl)c1
Cc1[nH]c(C)c(-c2ccc(-c3ccc(F)cc3)cc2)c(=O)c1Cl
CC(C)Cn1cc2c(ccc3nc(N)nc(N)c32)n1
CCN(CC)CCNc1cc(C)nc(/N=C(\N)Nc2ccc(Cl)cc2)n1
CCNC(=NCc1ccccc1)NCCCCCCNC(=NCc1ccccc1)NCC
Cc1[nH]c(C)c(-c2ccc(Oc3ccc(Cl)c(Cl)c3)cc2)c(=O)c1Br
Cc1ccc2ccncc2c1N
CCCc1cc(Cc2cnc(N)nc2N)c2cccnc2c1OC
Cn1c(=N)cc(-c2cccc(I)c2)c2c(=O)[nH]c(N)nc21
CN(C)S(=O)(=O)n1ccc2c3c(N)nc(N)nc3ccc21
Cc1[nH]c(C)c(-c2ccc(Oc3cc(Cl)cc(Cl)c3)cc2)c(=O)c1Br
CCCCNCc1ccc(OCc2cccc(COc3ccc(CNCCCC)cc3I)c2)c(I)c1
CCCCOc1c(CCNCCCCNCCc2cc(OC)c3ccccc3c2OCCCC)cc(OC)c2ccccc12
c1ccc2c(NCCOCCNc3c4ccccc4nc4ccccc34)c3ccccc3nc2c1
Cc1[nH]c(C)c(-c2ccc(Oc3cccc(OC(F)(F)F)c3)cc2)c(=O)c1Cl
Oc1ccc2c(CNC3CCCCC3)c(O)ccc2c1CNC1CCCCC1
CC(C)Cn1ccc2c3c(N)nc(N)nc3ccc21
COc1cc(Cc2cnc(N)nc2N)cc(OCCCCNS(=O)(=O)C(F)(F)F)c1OC
CC(=O)Oc1c(Cl)c(C)nc(C)c1-c1ccc(Oc2ccc(Cl)cc2)cc1
Oc1c(CNC2CCCCC2)cc(Cl)c2ccccc12
COc1ccc(-c2cnc(N)nc2N)cc1Cl
Cc1c(Cc2ccc(C(C)C)cc2)cnc2nc(N)nc(N)c12
Cc1nc(N)nc(N)c1-c1ccc(Br)c(Br)c1
COc1cc(Cc2cnc(N)nc2N)cc(OCCCC(=O)O)c1OC
Cc1[nH]c(C)c(-c2ccc(Oc3ccc(S(C)=O)cc3)cc2)c(=O)c1Br (stereo not drawn)
CN1CCN(c2ccc3nc(-c4ccc5nc(-c6ccc([N+](=O)[O-])c(N)c6)[nH]c5c4)[nH]c3c2)CC1
CCCc1cc2c3c(N)nc(N)nc3ccc2n1CC
COc1ccc(OC)c(Cc2c(C)nc3nc(N)nc(N)c3c2C)c1
CCC(C(C)C)n1ccc2c3c(N)nc(N)nc3ccc21 (stereo not drawn)
C=CCn1ccc2c3c(N)nc(N)nc3ccc21

target: Protein kinase 7 (PK7), Plasmodium falciparum 3D7 (PF3D7_0213400) (UniProt Q7YTF7); experiment: inhibition of Plasmodium PK7 catalytic activity – biochemical, TCAMS antimalarial set, Kinase-Glo luminescence (AID 1159587); conditions: recombinant PfPK7, Kinase-Glo ATP depletion luminescence
Sequence (Q7YTF7 1-343): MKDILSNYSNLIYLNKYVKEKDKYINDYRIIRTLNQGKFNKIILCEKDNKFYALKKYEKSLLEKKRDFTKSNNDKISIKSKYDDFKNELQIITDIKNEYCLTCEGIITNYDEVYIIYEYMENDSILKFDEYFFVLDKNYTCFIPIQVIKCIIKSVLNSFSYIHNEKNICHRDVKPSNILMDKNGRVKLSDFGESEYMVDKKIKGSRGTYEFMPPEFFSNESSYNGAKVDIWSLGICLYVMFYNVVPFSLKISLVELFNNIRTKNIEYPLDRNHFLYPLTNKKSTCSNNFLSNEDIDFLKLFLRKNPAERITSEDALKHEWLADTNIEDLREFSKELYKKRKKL

outcome, inactive:
CCOC(=O)N1CCN(CCCCCNc2cc(C)nc(/N=C(\N)Nc3ccc(Cl)cc3)n2)CC1
COc1cc(CCNC(=O)Cc2ccc3ccccc3c2)ccc1OCc1ccccc1
CCN(Cc1cccc2ccccc12)c1ccc2nc(N)nc(N)c2c1
CCn1c(O)c(N=NC(=S)N2CCCC2)c2ccccc21
CCCCC#Cc1cnc2nc(N)[nH]c(=O)c2n1
NC(=NCC1CC1c1ccccc1)c1cccc(C(N)=NCC2CC2c2ccccc2)n1 (stereo not drawn)
COc1ccc(Cc2c(Cl)nc3nc(N)nc(N)c3c2C)cc1
CCCCc1cc(Cc2cnc(N)nc2N)cc(OC)c1OC
COc1cccc2c(O)c(CNC3CCCCC3)ccc12
Cc1nc(N)nc(N)c1-c1cc(Cl)c(Cl)c(Cl)c1
Cc1[nH]c(C)c(-c2ccc(-c3ccc(F)cc3)cc2)c(=O)c1Cl
CC(C)Cn1cc2c(ccc3nc(N)nc(N)c32)n1
CCN(CC)CCNc1cc(C)nc(/N=C(\N)Nc2ccc(Cl)cc2)n1
CCNC(=NCc1ccccc1)NCCCCCCNC(=NCc1ccccc1)NCC
Cc1[nH]c(C)c(-c2ccc(Oc3ccc(Cl)c(Cl)c3)cc2)c(=O)c1Br
Cc1ccc2ccncc2c1N
CCCc1cc(Cc2cnc(N)nc2N)c2cccnc2c1OC
Cn1c(=N)cc(-c2cccc(I)c2)c2c(=O)[nH]c(N)nc21
CN(C)S(=O)(=O)n1ccc2c3c(N)nc(N)nc3ccc21
Cc1[nH]c(C)c(-c2ccc(Oc3cc(Cl)cc(Cl)c3)cc2)c(=O)c1Br
CCCCNCc1ccc(OCc2cccc(COc3ccc(CNCCCC)cc3I)c2)c(I)c1
CCCCOc1c(CCNCCCCNCCc2cc(OC)c3ccccc3c2OCCCC)cc(OC)c2ccccc12
c1ccc2c(NCCOCCNc3c4ccccc4nc4ccccc34)c3ccccc3nc2c1
Cc1[nH]c(C)c(-c2ccc(Oc3cccc(OC(F)(F)F)c3)cc2)c(=O)c1Cl
Oc1ccc2c(CNC3CCCCC3)c(O)ccc2c1CNC1CCCCC1
CC(C)Cn1ccc2c3c(N)nc(N)nc3ccc21
COc1cc(Cc2cnc(N)nc2N)cc(OCCCCNS(=O)(=O)C(F)(F)F)c1OC
CC(=O)Oc1c(Cl)c(C)nc(C)c1-c1ccc(Oc2ccc(Cl)cc2)cc1
Oc1c(CNC2CCCCC2)cc(Cl)c2ccccc12
COc1ccc(-c2cnc(N)nc2N)cc1Cl
Cc1c(Cc2ccc(C(C)C)cc2)cnc2nc(N)nc(N)c12
Cc1nc(N)nc(N)c1-c1ccc(Br)c(Br)c1
COc1cc(Cc2cnc(N)nc2N)cc(OCCCC(=O)O)c1OC
Cc1[nH]c(C)c(-c2ccc(Oc3ccc(S(C)=O)cc3)cc2)c(=O)c1Br (stereo not drawn)
CN1CCN(c2ccc3nc(-c4ccc5nc(-c6ccc([N+](=O)[O-])c(N)c6)[nH]c5c4)[nH]c3c2)CC1
CCCc1cc2c3c(N)nc(N)nc3ccc2n1CC
COc1ccc(OC)c(Cc2c(C)nc3nc(N)nc(N)c3c2C)c1
CCC(C(C)C)n1ccc2c3c(N)nc(N)nc3ccc21 (stereo not drawn)
C=CCn1ccc2c3c(N)nc(N)nc3ccc21
